Hits are enriched below; roughly 2.9% of the tested compounds scored in any of these assays.
MEKK2mut PB1 HTS = signal of MEK5 binding to mutant human MEKK2 PB1 domain; actives 0.35% (n = 290,000); percent response, % at 10 µM; bead flow cytometry, Alexa488-MEK5 binding to MEKK2 mutant; in the data active = percent response above about 24%, passing the limit was not always enough
MEKK3 PB1 HTS = MEKK3-MEK5 PB1 interaction, increase or decrease; Q99759; bead-based flow cytometry, Alexa488-MEK5 binding to MEKK3; actives lie on both sides; 0 = blocked by unlabeled MEK5, 100 = vehicle; binding response (% of control), % at 10 µM; actives 1.4% (n = 290,000);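 active = binding response more than 3 SD above or below the average of its plate-row segment, actives on both sides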;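 note: Alexa488 bead fluorescence after subtracting the streptavidin-only scavenger bead signal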
B2AR ag = agonists of human beta-2 adrenergic receptor inducing internalization | response, % (test concentration not listed) | Am2.2-beta2AR cells, FAP receptor internalization, flow cytometry | AID 504454 | actives 0.43% (n = 340,000);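 active = response above a set limit, near 3 SD of response in nonfluorescent compounds, cut at about 42% in these data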
MEKK2wt PB1 HTS = raises or lowers MEK5 binding to wildtype human MEKK2 PB1 domain | Q9Y2U5 | bead flow cytometry, Alexa488-MEK5 binding to MEKK2 WT; actives lie on both sides | binding response (% of control), % at 10 µM | actives 1.1% (n = 290,000) | AID 1531; in the data active = binding response below about 67% or above about 130%
GRK2 inh = human GRK2 inhibition via aptamer displacement. bead flow cytometry, FAM-aptamer displacement from GRK2. inhibition of aptamer binding, % at 10 µM. actives 0.59% (n = 330,000). AID 488847;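 active = inhibition of aptamer binding above 40%, roughly 3 SD of noise, on plates passing a quality check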;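 note: median bead fluorescence of bound FAM aptamer so fluorescent compounds give negative values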
Target sequence (P25098 whole entry, looked up): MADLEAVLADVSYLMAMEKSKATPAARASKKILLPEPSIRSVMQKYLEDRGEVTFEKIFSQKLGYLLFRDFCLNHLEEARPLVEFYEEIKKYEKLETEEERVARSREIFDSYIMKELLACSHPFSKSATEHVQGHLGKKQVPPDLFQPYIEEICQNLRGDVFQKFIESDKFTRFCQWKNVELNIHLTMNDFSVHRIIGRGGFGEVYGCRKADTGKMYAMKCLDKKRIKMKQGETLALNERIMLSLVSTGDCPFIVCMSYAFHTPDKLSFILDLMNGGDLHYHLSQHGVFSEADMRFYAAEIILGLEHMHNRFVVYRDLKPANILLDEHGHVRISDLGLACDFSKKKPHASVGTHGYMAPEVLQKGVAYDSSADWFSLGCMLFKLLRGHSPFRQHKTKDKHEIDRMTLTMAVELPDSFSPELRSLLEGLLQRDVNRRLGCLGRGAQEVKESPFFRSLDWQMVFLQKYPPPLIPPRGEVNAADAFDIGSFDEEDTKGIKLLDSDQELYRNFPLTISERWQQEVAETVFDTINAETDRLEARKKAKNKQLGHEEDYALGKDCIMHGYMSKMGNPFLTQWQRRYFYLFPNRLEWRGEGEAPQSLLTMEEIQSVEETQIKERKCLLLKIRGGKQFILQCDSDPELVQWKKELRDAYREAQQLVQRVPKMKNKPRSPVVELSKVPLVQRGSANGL
GRK2 inh confirm = human GRK2 inhibition confirmation, cherry pick 1; AID 504451; actives 4% (n = 2,000); aptamer displacement, % at 10 µM; shares compounds with GRK2 inh; bead-bound GRK2, FAM-aptamer displacement, flow cytometry;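 active = aptamer displacement above 40%, near three times the noise of non-fluorescent compounds, on plates passing quality checks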;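 note: negative values mostly reflect intrinsic compound fluorescence rather than true enhancement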
Aptamer quench = counter-screen for GRK2 aptamer inhibitors: fluorescent aptamer quenchers; shares compounds with GRK2 inh; Fluorescent RNA aptamer beads, quenching, flow cytometry; active compounds read high; fluorescence change (kMESF span), kMESF (test concentration not listed); 110 tested, under 10 active; AID 504521;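 active = compounds whose bead fluorescence drops by more than 37 kMESF across the dose range, marking them as dye quenchers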
Aptamer quench SP = quenches fluorescent RNA aptamer, GRK2 hit artifact; shares compounds with GRK2 inh; fluorescence response (% of DMSO), % at 10 µM; 2,000 tested, under 10 active; Carboxyfluorescein RNA aptamer on beads, flow cytometry quenching; active compounds read low;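 active = compounds that quench the bead-bound fluorescent RNA probe, cutting fluorescence to under half of the solvent control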;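 note: counterscreen run without GRK2 so only probe quenching by compound is measured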
GRK2 confirm 2 = confirmation of human GRK2 inhibitors binding RNA aptamer site | bead-bound GRK2, FAM-aptamer displacement, flow cytometry | shares compounds with GRK2 inh | inhibition of aptamer binding, % at 10 µM | 360 tested, under 10 active;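 active = inhibition of aptamer binding above 40%, about triple the noise seen with nonglowing compounds, on plates passing quality control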;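 note: negative values mostly come from compounds that fluoresce themselves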
FAM quench CP2 = quenches fluorescent RNA aptamer, GRK2 hit artifact | shares compounds with GRK2 inh | carboxyfluorescein RNA aptamer beads, flow cytometry quenching; active compounds read low | fluorescence response vs DMSO, % at 10 µM | 360 tested, under 10 active | AID 588494;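 active = response vs DMSO under 50%, meaning signal dropped by over half, treated as fluorescence quencher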;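 note: labelled aptamer on streptavidin beads without GRK2 as a quench counter-screen; 100% = bead fluorescence of DMSO wells and lower means quenching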
* hit, by the source's call; . = no result given.

SMILES | MEKK2mut PB1 HTS | MEKK3 PB1 HTS | B2AR ag | MEKK2wt PB1 HTS | GRK2 inh | GRK2 inh confirm | Aptamer quench SP | others
O=C(NCCOc1nc(N2CCCCC2)nc(N2CCCCC2)n1)Nc1ccccc1 | 5 | 106 | 8 | 106 | 0 | . | .
CCN(CC(=O)Nc1ccc(NC(C)=O)cc1)C(=O)c1cc2c(s1)CCCCC2 | . | . | -7 | . | 0 | . | .
CN(C(=O)CCN1C(=O)/C(=C/c2ccccc2)SC1=S)C1CCS(=O)(=O)C1 (configuration not stated) | -6 | 99 | -14 | 95 | 72* | 0 | 99
CCN(C[C@H]1N[C@@](C)(C(=O)OC)[C@H]2C(=O)N(Cc3ccccc3)C(=O)[C@@H]12)C(=O)Nc1ccc(F)cc1 | . | . | -2 | . | 1 | . | .
CCN1C(=O)N(CC)C2NC(=S)NC21 (configuration not stated) | 4 | 103 | -10 | 106 | 2 | . | .
Cc1cc(C)nc(/N=C2\NC(=O)CC(C(=O)O)N2CCc2c[nH]c3ccccc23)n1 (configuration not stated) | 8 | 106 | -6 | 102 | 60* | -1 | 102
COc1ccc(C(=O)Nn2c(C)nc3ccccc3c2=O)cc1[N+](=O)[O-] | 2 | 102 | -3 | 109 | 0 | . | .
O=C1C=C(NCc2ccco2)CC(c2ccc(Cl)cc2)C1 (configuration not stated) | 8 | 103 | -2 | 110 | 86* | -1 | 98
COC(=O)[C@]1(Cc2ccccc2)N[C@H](CN(C)S(=O)(=O)c2ccc(-c3ccccc3)cc2)[C@@H]2C(=O)N(C)C(=O)[C@@H]21 | . | . | 2 | . | 4 | . | .
O=C(CN1CCN(Cc2ccccc2)CC1)Nc1ccccc1 | 2 | 103 | -7 | 107 | 0 | . | .
O=C(CSc1ccc(Cl)cc1)N1CCN(c2ccc([N+](=O)[O-])cc2Cl)CC1 | 0 | 98 | 1 | 95 | 4 | . | .
COc1ccc(/C=C2\N=C3CCCCCN3C2=O)cc1OC | 1 | 101 | -2 | 103 | 0 | . | .
NC(=O)c1ccsc1NC(=O)CS(=O)(=O)c1ccc(F)cc1 | . | . | -2 | . | 0 | . | . | GRK2 confirm 2=9;FAM quench CP2=100
Cc1nc(COC(=O)c2cc(O)c3ccccc3c2O)cs1 | -4 | 99 | 2 | 94 | . | . | .
O=C(Nc1ccccc1O)c1ccc(NC(=O)C2CC2)cc1 | 4 | 101 | 7 | 104 | 0 | . | .
COc1ccc(/C=C/CN2CCN(CCc3ccccc3)C(CCO)C2)cc1 (configuration not stated) | 11 | 104 | -5 | 128 | 90* | -9 | 100
CCCCNC(=O)CNC(=O)c1nn(-c2ccc(OC)c(Cl)c2)c(=O)c2ccccc12 | 0 | 103 | -7 | 106 | 0 | 4 | 101
O=C(/C=C/c1ccc(O)c(O)c1)O[C@@H]1C[C@](O)(C(=O)O)C[C@@H](O)[C@H]1O | . | . | -7 | . | 16 | -3 | 100
Cc1c(N(C)C)nc2ccccc2c1N | 10 | 118 | 8 | 123 | 0 | . | .
CC(C)[C@H](NS(=O)(=O)c1cccc(Cl)c1)C(=O)OCC(=O)NC(=O)CN1CCCC1=O | . | . | 1 | . | 45* | 39 | 100
CC(C)CC(=O)Nc1nnc(S(=O)(=O)N2CCc3ccccc32)s1 | 2 | 103 | 9 | 101 | 6 | . | .
Cc1cccc(OCC(O)Cn2c(=N)n(Cc3ccccc3)c3ccccc32)c1 (configuration not stated) | -2 | 95 | 8 | 116 | 0 | . | .
CCOC(=O)c1ccccc1NC(=O)Cc1c(C(=O)O)n(C)c2ccccc12 | 4 | 102 | 2 | 98 | 50* | -2 | 95
COc1ccc(N2CCN(CCN3C(=O)c4ccccc4C3=O)CC2)cc1 | 12 | 102 | 4 | 102 | 0 | . | .
O=C(Cn1cc([N+](=O)[O-])cn1)N1CCc2ccccc21 | 3 | 100 | -9 | 102 | 3 | 0 | 99
SMILES | MEKK2mut PB1 HTS | MEKK3 PB1 HTS | B2AR ag | MEKK2wt PB1 HTS | GRK2 inh | GRK2 inh confirm | Aptamer quench SP | others
COc1cc(C)c(CN2CCC(Oc3ccc(C(=O)N4CCCC4)cc3)CC2)cc1C | 11 | 106 | 0 | 114 | 0 | . | .
O=C(Nc1ccccc1C(=O)N1CCOCC1)c1ccc(Br)cc1 | 3 | 101 | -9 | 104 | 100* | . | . | GRK2 confirm 2=-14;FAM quench CP2=98
O=C(c1ccc(CSc2nc3ccncc3[nH]2)cc1)N1CCCCC1 | -3 | 106 | 1 | 98 | 1 | . | .
O=C(NCc1ccco1)c1cccc(NC(=O)c2ccccc2)c1 | 1 | 98 | -4 | 99 | 0 | -3 | 106
Cc1ccc(SCC(=O)NCC2CCCO2)cc1 (configuration not stated) | -10 | 96 | 4 | 94 | 1 | . | .
COc1ccccc1NC(=O)CCS(=O)(=O)c1ccc2c(c1)NC(=O)C(C)S2 (configuration not stated) | 0 | 99 | -3 | 100 | 22 | . | . | GRK2 confirm 2=10;FAM quench CP2=97
O=C(NC1CCCCC1)N1CCN(Cc2nc3ccccc3c(=O)[nH]2)CC1 | 5 | 104 | -1 | 106 | 0 | . | . | GRK2 confirm 2=-6;FAM quench CP2=100
Cc1cc(C)c(C)c(S(=O)(=O)N2CCC(C(=O)NC3=NCCS3)CC2)c1C | . | . | -2 | . | 6 | . | .
O=[N+]([O-])c1ccccc1/C=C/C=N/n1c(-c2cc(-c3ccccc3)n[nH]2)n[nH]c1=S | -8 | 89 | 5 | 92 | 69* | 11 | 99
O=C(CCS(=O)(=O)c1ccc(Br)s1)N1CCc2ccccc21 | 5 | 108 | -16 | 113 | 0 | 2 | 98 | Aptamer quench=3.6
Cc1cc(S(=O)(=O)NC(C)c2nnc3ccccn23)ccc1Br (configuration not stated) | . | . | 9 | . | 1 | . | .

Screening results: PubChem BioAssay, NMMLSC
